EWS-Fli block: EWS/Fli-driven NR0B1 reporter inhibitors, primary screen, A673 cells, NR0B1 luciferase, luminescence, MLPCN library | 0.67% of 350,000 active | inhibition, % at 12.6 µM | viability-normalised;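 active = mean inhibition of at least 50% after viability correction, with every replicate also passing that limit; inconclusive = mean reaches 50% but only one of two replicates passes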;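 also: firefly luciferase signal divided by Alamar Blue viability fluorescence both relative to DMSO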
EBV LMP1 NFkB: EBV LMP1-driven NF-kappaB luciferase reporter inhibitors, primary screen, cell-based, luminescence, single point; 0.69% of 350,000 active; inhibition, % at 12.5 µM; LMP1-induced NF-kappaB luciferase reporter cells; in the data active = inhibition above about 41%; inconclusive = no clear call, values can overlap the other calls;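 also: 0% = neutral control wells and 100% = reference inhibitor control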
LGR2 antag: inhibitors of bursicon-induced LGR2 CRE-luciferase signal, primary screen, cell-based, HEK293, CRE-luciferase reporter, bursicon stimulation; bursicon-stimulated, 4 h; inhibition, % at 9.99 µM; 0.35% of 380,000 active;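 active = drop in luminescence signal, shown as inhibition above about 50% in the replicate tests, limit read from the data, passing the limit was not always enough; inconclusive = probably only some replicates passing the limit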;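 also: agonist challenge used bursicon conditioned medium at about half maximal strength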
TROY NFkB inh: inhibitors of TROY-driven NF-kB signaling, primary screen, Q293 LMP1-TROYcd cells, NF-kB luciferase, uHTS; Q293 LMP1-TROYcd NF-kB luciferase reporter, 4 h; inhibition, % at 10 µM; AID 1347056, 2019; 0.98% of 360,000 active;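 active = compounds whose plate-normalised and pattern-corrected inhibition of the luciferase reporter signal at the single screening dose is 50% or more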
TWEAK Fn14 block: inhibitors of TWEAK-Fn14 signaling, primary screen, luciferase reporter cells, uHTS | TWEAK-stimulated Fn14 reporter cells, luciferase luminescence, 8 h | inhibition, % at 10 µM | 2% of 360,000 active | AID 1159606, 2016; in the data active = inhibition above about 50%
* = called active by the depositor; u = inconclusive; x = no result given. Compounds with a hit are over-represented: about 2.5% of the library has one in this group of screens.

SMILES	EWS-Fli block	EBV LMP1 NFkB	LGR2 antag	TROY NFkB inh	TWEAK Fn14 block
C[C@@H]1CN([C@@H](C)CO)C(=O)Cc2cc(NS(=O)(=O)c3cn(C)cn3)ccc2O[C@H]1CN(C)C(=O)Nc1ccccc1	-11	x	-1	x	x
Cc1c(/C(O)=C2\C(=O)C(=O)N(CCN(C)C)C2c2ccccc2)cnn1-c1ccccc1 (stereo not given)	7	18	x	44	57*
CN(C)C(=O)[C@@H]1[C@@H](CO)[C@@H]2Cn3c(ccc(C4=CCCC4)c3=O)[C@H]1N2S(=O)(=O)c1cn(C)cn1	-1	x	10	x	x
COc1ccc(OC)c(C(=O)c2coc3ccc(OC(C)=O)cc23)c1	0	1	-29	-54	-23
C[C@@H]1CCCCO[C@H](CN(C)C(=O)CCC(F)(F)F)[C@@H](C)CN([C@H](C)CO)C(=O)c2cc(NS(C)(=O)=O)ccc2O1	-1	x	8	x	x
CC(C)c1ccc(NC(=O)C[C@H]2CC[C@H]3[C@@H](COc4ccc(NC(=O)Nc5ccc(F)c(F)c5)cc4C(=O)N3C)O2)cc1	-1	x	x	x	x
Nc1ccc2c(c1)C(=O)c1ccccc1C2=O	-89	-33	-67	-42	-29
CCCC(NS(=O)(=O)c1ccc(-c2ccc(=O)[nH]n2)s1)c1cccs1 (stereo not given)	x	-13	-12	35	58*
CCC(=O)N[C@@H]1CC[C@@H](CC(=O)OC)O[C@H]1CO	-8	x	4	x	x
Cc1[nH]c2ccccc2c1C(=O)CSc1ccccc1	x	-12	-37	-61	-15
CC1(C)CCc2cc(-c3ccnc(=S)[nH]3)ccc2O1	-30	-25	x	50	62*
CC(=O)CSc1ccc(-c2nc3cc(C)c(C)cc3[nH]2)cn1	69*	72*	98*	88*	102*
Nc1nc(N)c2cc(CNc3ccc(Cl)c(Cl)c3)ccc2n1	14	3	107*	36	98*
CCOC(=O)N1CCC(NC(=O)CCC(=O)N2CCOc3ccccc32)CC1	x	-1	x	x	64*
Cc1nc(SCC(=O)Nc2ccc(S(=O)(=O)N3CCOCC3)cc2)c2c(C)c(C)sc2n1	1	36	36	51*	27
O=C1/C(=C/c2cccnc2)CCc2c1[nH]c1ccccc21	3	11	-63	7	62*
CC1(C)CC(NC(=O)c2ccc(Cl)cc2)CC(C)(C)N1	6	-7	3	6	74*
C[C@@H]1CN([C@H](C)CO)C(=O)c2cc(N(C)C)ccc2O[C@@H](C)CCCCO[C@@H]1CN(C)C(=O)Nc1ccc2c(c1)OCO2	4	x	41	x	x
CC1CC(C)CN(c2ncnc3c2cnn3Cc2ccc(Cl)cc2)C1 (stereo not given)	x	-4	x	20	10
COC(=O)c1sc2nc(C)nc(SCC(=O)Nc3sccc3C(N)=O)c2c1C	11	9	13	49	60*
COCC(=O)Nc1ccc2c(c1)[C@@H]1C[C@H](CC(=O)NC3CCCC3)O[C@H](CO)[C@@H]1O2	-3	x	-4	x	x
COc1ccccc1NS(=O)(=O)c1cccc(NC(=O)Nc2ccc(Cl)cc2)c1	-23	-5	32	59*	84*
O=C(CSc1nnc(Cn2nnc3ccccc32)o1)N(Cc1ccc(F)cc1)c1ccccc1	x	-1	x	43	56*
CN1C/C(=C/c2ccccc2[N+](=O)[O-])C(=O)/C(=C\c2ccccc2[N+](=O)[O-])C1	72*	-50	-45	9	22
COc1ccc(OC)c(CC(=O)Nc2ccc3c(c2)CCC3)c1	4	-6	18	8	-1
C[C@@H]1CCCCO[C@@H](CN(C)C(=O)c2ccncc2)[C@@H](C)CN([C@H](C)CO)C(=O)c2cc(NS(=O)(=O)c3cn(C)cn3)ccc2O1	-1	x	4	x	x
O=C(Nc1cc(Sc2nc3ccccc3s2)cc([N+](=O)[O-])c1)c1ccccc1F	x	-8	x	1	41
COc1ccc(C(C#N)=C2C=C(Cl)C(=NO)C=C2Cl)cc1	-10	5	-4	42	75*
COc1ccc(-c2ccc([C@H]3[C@@H](CO)N4C(=O)CN(Cc5ccccc5)C[C@@H]34)cc2)cc1	1	x	-14	x	x
CCC(=O)N1CCC2(CC1)CN(C(=O)Nc1ccccc1F)[C@H](CO)c1c2c2ccc(OC)cc2n1C	7	x	-19	x	x

Screens (PubChem BioAssay)
